DT40 TDP1 no CPT: qHTS for Inhibitors of human tyrosyl-DNA phosphodiesterase 1 (TDP1): qHTS in cells in absence of CPT; DT40 Tdp1-/- hTDP1 cells, no CPT, ATP luminescence, 48 h; 420,000 compounds, 15% hits; Potency, µM (highest dose often 46.2 µM), for the others: at the top dose activity change, negative = growth inhibition, usual class: inhibitors; note: nearly all actives have a fitted effect of over 55% in size
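Chicken DT40 Tdp1-/- cells complemented with human TDP1, screened without camptothecin (DMSO vehicle only), 400 cells/well. Compounds pin-transferred, cells incubated at 37 °C for at least 48 hr. Growth read as ATP-dependent luminescence (CellTiter-Glo, 30 min at RT).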
DT40 TDP1 CPT: DT40-hTDP1 cell growth loss with CPT; Potency, µM (doses to about 46.2 µM), for inactives: at the highest dose activity change, negative = growth inhibition, hits mostly inhibitors; 420,000 compounds, 12% hits; chicken DT40 Tdp1-/-;hTDP1 cells + 20 nM CPT, ATP luminescence, 48 h; note: nearly all actives have a fitted effect of over 55% in size
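Chicken DT40 Tdp1-/- cells complemented with human TDP1, 400 cells/well, exposed to compounds plus 20 nM camptothecin for at least 48 h at 37 C; viability read as ATP content by CellTiter-Glo luminescence.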
KB-3-1 tox: KB-3-1 parental cell cytotoxicity | Potency, µM (titrated, usually from 46.1 µM), usual class: cytotoxic | 400,000 compounds, 1.4% hits | KB-3-1 viability, CellTiter-Glo ATP luminescence, 72 h; note: nearly all actives have a fitted effect of over 60% in size
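KB-3-1 cells, DMEM (no phenol red) + 10% FBS; compound by pin transfer, 72 h, 37 °C. Readout: CellTiter-Glo luminescence after 10 min. Data normalized, curve-fitted.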
KB-V1 cytotox: kills drug-selected multidrug resistant KB-V1 cells | KB-V1 MDR cells viability, CellTiter-Glo, 72 h | Potency, µM (titrated, usually from 46.1 µM), most hits filed as cytotoxic | 400,000 compounds, 3.4% hits | AID 1347076; note: nearly all actives have a fitted effect of over 60% in size
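Luminescent ATP read-out (CellTiter-Glo, 10 min) measures survival of drug-selected KB-V1 MDR cells after 72 h, 37 degrees C compound exposure. Medium: phenol-red-free DMEM, 10% FBS. Values from fitted concentration-response curves.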
HT1080 IDH1KD tx: HT-1080 IDH1 knockdown cell toxicity (counter line); HT-1080 IDH1 knockdown viability, ATP luminescence, 48 h; Potency, µM (top dose mostly 46.1 µM), inactives show top-dose activity, negative = toxicity, usual class: cytotoxic; 360,000 compounds, 2% hits;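 note: 0% = DMSO wells and -100% = cell-free medium wells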
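% activity derives from luminescence (CellTiter-Glo), normalised to DMSO and no-cell wells. HT-1080-IDH1KD cells, 750/well, had 48 h compound exposure at 37 °C.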
HT1080-NT tox: kills 2HG-producing HT-1080-NT fibrosarcoma cells | AID 686970 | Potency, µM (series often up to 46.1 µM), for the others: at the highest dose activity, negative = less viability, usual class: cytotoxic | HT-1080-NT fibrosarcoma viability, CellTiter-Glo ATP luminescence, 48 h | 360,000 compounds, 1.6% hits;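 note: NT is the 2HG producing partner of a matched IDH1 knockdown line; 0% = DMSO-treated cells and -100% = media-only wells without cells; nearly all actives have a fitted effect of over 55% in size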
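750 cells/well, RPMI + 5% FBS; 2 h settle, compound pin-transfer, 48 h at 37 degrees C. CellTiter-Glo 10 min RT, luminescence. Normalized to DMSO and media-only wells.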
Active calls of the source: *; i = inactive; ? = inconclusive; . = no result shown. In the library only some 19% were active in any assay of this set; here they are far more common. Calls come from the whole dose curve; as a rule, active = well fitted curve in the direction sought with a large enough effect; inconclusive = small, poorly fitted or top-dose-only effect, or another doubt; inactive = no such curve, though single readings can be large; an effect the other way counts as inactive or inconclusive. Unless noted, % is set by controls: 0 for no effect and ±100 for the full control effect; potency is the fitted concentration of half-maximal effect.

SMILES | DT40 TDP1 no CPT | DT40 TDP1 CPT | KB-3-1 tox | KB-V1 cytotox | HT1080 IDH1KD tx | HT1080-NT tox
COc1ccc(S(=O)(=O)NC(=O)C2(C)CCN2C(=O)Cc2cccc3ccccc23)cc1 (stereo unspecified) | -5% | 4% | i | i | 16% | 11%
CSc1ncc(C(=O)N2CCN(c3cccc(Cl)c3)CC2)c(C)n1 | 16µM* | ? | i | i | . | .
CN=C1CC(SC)=C1c1ccc(C)cc1 | 21µM* | 16µM* | ? | ? | 2% | 3%
COc1ccc(C(=O)NCCN(C)C)c2nc3ccccc3cc12 | 0.16µM* | 0.18µM* | ? | 8.2µM* | 21µM* | ?
CCN1CCN(c2cc(C)c3cc(NC(=S)NCCCN4CCc5ccccc5C4)ccc3n2)CC1 | 15µM* | ? | i | i | 21µM* | 21µM*
COc1cc(C2c3cc4c(cc3OC(NCc3ccccc3)C2C)OCO4)cc(OC)c1OC (stereo unspecified) | 1.5µM* | 1.2µM* | 0.58µM* | ? | 1.2µM* | 1.6µM*
CCOC(=O)c1c(C)[nH]c(C)c1S(=O)(=O)N1CCCCC1 | 5% | 8% | i | i | 0% | 10%
COCc1ccc(C(=O)N2CCCC(N3CCN(c4cccc(Cl)c4)CC3)C2)s1 (stereo unspecified) | ? | ? | i | i | -16% | -13%
CC(C)(C)c1cnnn1-c1ccc(C(=O)CCl)cc1 | 1.8µM* | 1.3µM* | ? | 23µM* | ? | ?
O=c1[nH]c(C(Cl)Cl)nc2sc3c(c12)CCN(Cc1ccccc1)C3 | ? | 6% | i | i | 1% | 2%
FC(F)(F)c1ccc(-c2cccc3c2C2CC3CCN2Cc2ccc3c(c2)OCO3)cc1 (stereo unspecified) | 16µM* | ? | i | i | 0% | ?
C=CCN(Cc1nc(-c2ccccc2)no1)C(=O)c1ccoc1C | ? | 29µM* | i | ? | 4% | -1%
CC(=O)c1c(N2CCC(C(N)=O)CC2)nc(=S)n(-c2ccccc2)c1C | -7% | -2% | i | i | 1% | 2%
CC(C)CC(NC(=O)C(NC(=O)C(Cc1ccc(OCc2ccccc2)cc1)NC(=O)OC(C)(C)C)C(C)C)C(N)=O (stereo unspecified) | 16µM* | ? | i | ? | 0% | -7%
CCN1CCN(CC(=O)N2N=C(c3ccc(OC)cc3)CC2c2ccc(OC)cc2)C(=O)C1=O (stereo unspecified) | 4% | -3% | i | i | 3% | 5%
CCSc1ccccc1C(=O)N1CCN(c2nc3ccccc3s2)CC1 | 15µM* | ? | . | . | . | .
CCc1cc2c(cc3c(=O)n(CC(=O)N4CCN(c5ccccn5)CC4)nc(CC)n32)s1 | ? | ? | i | i | -3% | 12%
CC1(C(=O)Nc2ccc3ccccc3c2)CCC(=O)N1CCCn1ccnc1 (stereo unspecified) | -11% | -2% | i | i | 9% | 12%
O=C(O)c1cc(=O)c2c(Cl)cc(Cl)cc2[nH]1 | 7% | 3% | i | i | 8% | 17%
Cc1cc(C)c(C(=O)c2cccs2)c(C)c1 | -5% | 1% | i | ? | 7% | 11%
O=C(O)C(Cc1ccc(OS(=O)(=O)Cc2ccccc2)cc1)NS(=O)(=O)Cc1ccccc1 (stereo unspecified) | -6% | 17% | i | i | 15% | 12%
CCNc1nc(NCC)n2c(SC(C(=O)Nc3cc(C)ccc3OC)c3ccccc3)nnc2n1 (stereo unspecified) | ? | ? | i | i | -3% | -1%
NC(=O)NOCc1cccc(Cl)c1 | -7% | 10% | i | i | 22% | 15%
Cc1ccc(C(=O)NC(=S)NNC(=O)c2cccc([N+](=O)[O-])c2)cc1 | ? | ? | i | i | 7% | -1%
COc1ccc(S(=O)(=O)N2CCC(C(=O)Nc3ccc(F)cc3)CC2)c2cccnc12 | ? | 10% | i | i | -12% | -15%
SMILES | DT40 TDP1 no CPT | DT40 TDP1 CPT | KB-3-1 tox | KB-V1 cytotox | HT1080 IDH1KD tx | HT1080-NT tox
O=C(CN1CCN(S(=O)(=O)c2ccc(Br)cc2)CC1)N/N=C/c1ccc(Cl)c([N+](=O)[O-])c1 | 18µM* | ? | i | i | ? | ?
CCNC(=S)Nc1ccc(OCc2nc3ccccc3s2)cc1 | 23µM* | 16µM* | i | i | -11% | -9%
Cc1ccc(NC(=O)c2ccc(S(=O)(=O)N3CCOCC3)cc2)cc1 | -5% | 10% | i | i | -9% | -7%
CCOC(=O)c1ccc(N2CCN(c3cccc(OC)c3)CC2)c(NC(=O)Nc2ccc(OCC)cc2)c1 | -23% | ? | . | . | . | .
O=C(Cn1cnc2c(nnn2Cc2ccc(Cl)cc2)c1=O)N1CCCc2ccccc21 | ? | ? | i | i | 3% | 16%
CCc1ccc2[nH]c(=O)c(CN(Cc3cccnc3)Cc3nnnn3Cc3ccccc3)cc2c1 | 20µM* | 11µM* | i | i | . | .
COc1ccccc1CNC(=O)c1ccc(Nc2nc3ccccc3n3nnnc23)cc1 | ? | ? | i | i | . | .
NS(=O)(=O)c1ccc(CCNc2nccn(-c3cccc(C(F)(F)F)c3)c2=O)cc1 | ? | -17% | i | i | . | .
CCOC(=O)C=C(C(=O)OCC)C(=O)OCC | 4.6µM* | 4.6µM* | i | ? | -1% | 11%
CC(C)(C)C1CCN2CCCC(c3ccc([N+](=O)[O-])cc3)(C1)C21OCCO1 (stereo unspecified) | ? | 21µM* | ? | ? | 12% | 10%
Cc1csc(NC(=O)[C@@H]2CCCN2C(=O)c2cccs2)n1 | ? | -4% | i | i | -9% | -5%
Cc1cc(OCCCCCn2ccnc2)cc(C)c1Cl | 13µM* | ? | i | ? | ? | ?
O=C(O)CCCCCCCCCCP(=O)(c1ccccc1)c1ccccc1 | 6% | 5% | i | i | 2% | 7%
COC(=O)Nc1sc2c(c1C(N)=O)CCCCCC2 | 21µM* | 16µM* | i | i | -2% | 9%
CS(=O)(=O)c1cnc2c(-c3ccc(F)cc3)cnn2c1N | -28% | -14% | i | i | 5% | 7%
CC(C)C(NC(=O)OC(C)(C)C)C(=O)NC(CCC(=O)OCc1ccccc1)C(N)=O (stereo unspecified) | 1% | -6% | i | i | 12% | 21%
O=C(CSc1ncnc2scc(-c3ccccc3)c12)N1CCN(Cc2ccc3c(c2)OCO3)CC1 | 13µM* | ? | i | ? | -29% | -12%

Screens as filed in PubChem.
